40 compounds from PubChem BioAssay (Tox21) can be followed below.

Active and inactive are the calls of the source. Calls follow the shape of the dose curve; as a rule, active = well fitted curve in the direction sought with a large enough effect in the repeat runs; inconclusive = weak or mixed curves; inactive = flat fitted curve, though single readings scatter.

The nature of the assay: qHTS assay to test for compound auto fluorescence at 460 nm (blue) in HEK293 cell free culture (AID 720681). Conditions: cell-free medium, autofluorescence 405/460 nm (blue); series mostly up to 91.3 µM. The text has this: U.S. Tox21 Program National Center for Advancing Translational Sciences [NCATS] NIH Chemical Genomics Center [NCGC] U.S. Environmental Protection Agency [EPA] National Institutes of Environmental Health Sciences [NIEHS] National Toxicology Program [NTP] U.S. Food and Drug Administration [FDA] Tox21 Assay Overview: Compound auto fluorescence often interferes with screening of the compound library against various biological targets and signaling pathways. Some of these compounds may have fluorophoric properties. Such properties may interfere with the assay outputs resulting in false positives and/or negatives. To decrease such complications and ensure the compound activities are relevant in terms of biological response, the Tox21 10K compound library was screened for auto fluorescence. From the fluorophores used as reporter signals in our screening assays, the auto fluorescence equivalencies of compounds against three fluorophores have been evaluated: Triamterene, Fluorescein and Rose Bengal sodium for blue, green and red fluorescence, respectively. The fluorescence intensities were measured using Excitation/Emission wavelengths at 405/460nm, 485/535nm and 540/590nm for blue, green and red labels, respectively. This assay includes the blue fluorescence data.
Tox21 Assay Protocol Summary: 5 uL of culture medium (DMEM containing 10% FBS) per well was dispensed into black wall/clear bottom 1536-well plates using a Multidrop Combi Dispenser (ThermoFisher Scientific, Waltham, MA). After 23 nL compound or DMSO vehicle was transferred into assay plate by a pintool work station (Kalypsys, San Diego, CA), fluorescence intensities in the assay plates were measured by an Envision (PerkinElmer, Shelton, CT) plate reader using three labels for measuring blue, green and red fluorescence at […] 460, 535 and 590nm respectively.
As to `CCCCCCCCCCCCCCCCCC(=O)O`, the result was inactive.
Regarding `COc1cc(-c2ccc(N)c(OC)c2)ccc1N`, the call was inactive.
With `Clc1cnc(Oc2ccc(Oc3ncc(Cl)cc3Cl)cc2)c(Cl)c1`, the call was inactive.
Regarding `CN(C)NC(=O)CCC(=O)O`, the compound was called inactive.
As for `Cc1ccccc1N`, the result was inactive.
With `ClCCOCCCl`, the result was inactive.
The same measure for `Cl[C@H]1OCCO[C@@H]1Cl`: “inactive”.
Take `CC(C)CCCCCCOC(=O)c1ccccc1C(=O)OCCCCCCC(C)C`: the compound was called inactive.
In the case of `COc1nc(NC(C)C)nc(NC(C)C)n1`, the compound was called inactive.
With `CNc1cnn(-c2cccc(C(F)(F)F)c2)c(=O)c1Cl`, the outcome was inactive.
With `c1ccc2c(c1)CCCC2`, the compound was called inactive.
`CCOP(=S)(OCC)Oc1ccc([N+](=O)[O-])cc1`: the compound was called inactive.
For the compound `OCCCCO`, the result was inactive.
`Cc1ccc(N)cc1`: the compound was classed as inactive.
Take `CCCOC(=O)c1ccccc1C(=O)OCCC`: the compound was classed as inactive.
The same measure for `N#CN=C(N)N`: “inactive”.
`O=C(O)C(Br)Br`: the compound was classed as inactive.
As for `CN(C)CCC#N`, the compound was called inactive.
Consider `CCOC(=O)CC(SP(=O)(OC)OC)C(=O)OCC` (stereo not given), for which the compound was called inactive.
The same measure for `CNC(=O)O/N=C(\SC)C(=O)N(C)C`: “inactive”; for `Nc1nc(N)nc(NC2CC2)n1`: “inactive”.
As to `OCC(O)CCl` (stereo not given), the compound was classed as inactive.
Turning to `CN(C)C(=O)Nc1cccc(C(F)(F)F)c1`, the compound was called inactive.
The same measure for `C[C@]12CC[C@H](O)CC1=CC[C@@H]1[C@@H]2CC[C@]2(C)C(=O)CC[C@@H]12`: “inactive”; for `C[C@H]1C(=O)O[C@@H]2CCN3CC=C(COC(=O)[C@](C)(O)[C@]1(C)O)[C@H]23`: “inactive”.
As to `CC(=O)/C=C/c1ccccc1`, the result was inactive.
In the case of `N#Cc1cccc(C#N)c1`, the result was inactive.
As to `OCc1ccco1`, the compound was called inactive.
Take `CN1C(=O)CCS(=O)(=O)C1c1ccc(Cl)cc1` (stereo not given): the outcome was inactive.
The same measure for `O=C/C=C/c1ccccc1`: “inactive”; for `COS(=O)(=O)OC`: “inactive”.
For the compound `CC(=O)C1CCOC1=O` (stereo not given), the outcome was inactive.
The same measure for `FC(F)(F)c1ccc(Cl)cc1`: “inactive”; for `C=CC#N`: “inactive”.
For the compound `[N-]=[N+]=CC(=O)OC[C@H](N)C(=O)O`, the compound was called inactive.
For `Cc1ccc(N=C=O)cc1N=C=O`, the compound was classed as inactive.
In the case of `O=C(O)C1C(C(=O)O)C2(Cl)C(Cl)=C(Cl)C1(Cl)C2(Cl)Cl` (stereo not given), the result was inactive.
The same measure for `C=CC(=O)OCCCCCC(C)C`: “inactive”.
Consider `COP(=S)(OC)SCN1C(=O)c2ccccc2C1=O`, for which the compound was classed as inactive.
The same measure for `CNC(=O)O/N=C/C(C)(C)S(C)=O` (stereo not given): “inactive”.
